Inconclusive results are not listed. A call without a number means that no potency is given here. The source made the active and inactive calls. Calls come from the whole dose curve; as a rule, active = well fitted cell-killing curve with a large enough effect in the repeat runs; inconclusive = weak or mixed curves, or effect the other way; inactive = flat fitted curve, though single readings scatter.
Assay: cAMP Responsive Elements (CRE) small molecule agonists, cell-based qHTS assay: qHTS cell viability counter screen (AID 2060914); note: nearly all actives have a fitted effect of over 50% in size
Conditions: CRE-bla HEK293T viability, CellTiter-Glo luminescence, 5 h; series mostly up to 92.4 µM
How it was run: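 Cytotoxicity counter screen multiplexed with the CRE-bla reporter assay in HEK 293T cells: 3 h compound exposure at 37 °C, followed by CellTiter-Glo luminescence measured in the same wells.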

| SMILES | Potency |
| --- | --- |
| C[C@H](CN1CCOCC1)C(C(=O)N1CCCC1)(c1ccccc1)c1ccccc1 | inactive |
| CC[C@@H](CO)NC(=O)[C@@H]1C=C2c3cccc4[nH]cc(c34)C[C@H]2N(C)C1 | inactive |
| O=c1[nH]c2ccccc2n1CCCN1CCC(n2c(=O)[nH]c3cc(Cl)ccc32)CC1 | inactive |
| C[C@H]1[C@@H]2Cc3ccc(O)cc3[C@@]1(C)CCN2C | inactive |
| CCCCCCCCCCn1cc[n+](C)c1 | inactive |
| O=[N+]([O-])c1ccc(F)c([N+](=O)[O-])c1 | inactive |
| COP(=S)(OC)Oc1cc(Cl)c(Br)cc1Cl | inactive |
| CC(C)COP(=O)(OCC(C)C)OCC(C)C | inactive |
| ClC(Cl)(Cl)C(Cl)(Cl)Cl | inactive |
| CC(Cl)(Cl)[N+](=O)[O-] | inactive |
| CCC(=O)O[C@H]1CC[C@H]2[C@@H]3CCC4=CC(=O)CC[C@]4(C)[C@H]3CC[C@]12C | inactive |
| N#CSCSC#N | inactive |
| Nc1ccc(Oc2ccc(N)cc2)cc1 | inactive |
| Cc1cc(N=Nc2ccccc2C)ccc1N | inactive |
| Clc1ccccc1-c1ccccc1Cl | inactive |
| CCOP(=S)(OCC)OC(Cl)C(Cl)(Cl)Cl (stereo not given) | inactive |
| CCC(Cl)CCl (stereo not given) | inactive |
| c1ccc2c(c1)Sc1ccccc1N2CC1CN2CCC1CC2 (stereo not given) | inactive |
| CCCOCC(=Nc1ccc(Cl)cc1C(F)(F)F)n1ccnc1 | inactive |
| O=c1oc2ccccc2c(O)c1C(CC(O)c1ccc(-c2ccc(Br)cc2)cc1)c1ccccc1 (stereo not given) | inactive |

| SMILES | Potency |
| --- | --- |
| CCOCn1c(-c2ccc(Cl)cc2)c(C#N)c(Br)c1C(F)(F)F | inactive |
| O=c1[nH]c(=O)[nH]c(=O)[nH]1 | inactive |
| [Cd+2].[Cl-].[Cl-] | inactive |
| C=CCc1cc(OC)c2c(c1)OCO2 | inactive |
| CCCSP(=O)(OCC)SCCC | inactive |
| COC(=O)c1ccccc1CS(=O)(=O)NC(=O)Nc1nc(OC)cc(OC)n1 | inactive |
| C=CCOC(=O)c1ccccc1N | inactive |
| COC(=O)NS(=O)(=O)c1ccc(N)cc1 | inactive |
| [CH3][Sn]([CH3])([Cl])[Cl] | inactive |
| O=C/C=C/c1ccccc1 | inactive |
| Nc1ccc(Br)cc1 | inactive |
| CCOP(=S)(NC(C)C)Oc1ccccc1C(=O)OC(C)C (stereo not given) | inactive |
| O=C(Nc1ccccc1)c1ccccc1I | inactive |
| CN1[C@@H]2CC[C@H]1CC(O)C2 (stereo not given in full) | inactive |
| CC(C)(C)C(O)/C(=C\c1ccc(Cl)cc1Cl)n1cncn1 (stereo not given) | inactive |
| C=CC[C@]1(O)CC[C@H]2[C@@H]3CCC4=CC(=O)CCC4=C3C=C[C@@]21C | inactive |
| O=C1CCCCC1Cl (stereo not given) | inactive |
| CCOP(=O)(OCC)O/C(=C/Cl)c1ccc(Cl)cc1Cl | inactive |
| O=C1OC(=O)C2C1C1(Cl)C(Cl)=C(Cl)C2(Cl)C1(Cl)Cl (stereo not given) | inactive |
| N#Cc1ccc(O)cc1 | inactive |

From PubChem BioAssay (Tox21)
